# Eya2 phos inh = inhibitors of human Eya2 phosphatase activity. O00167. recombinant Eya2, OMFP fluorescence dephosphorylation (OMFP is methylfluorescein phosphate). Potency, µM (top dose mostly 76.9 µM), most hits filed as inhibitors. 330,000 tested, 0.006% active. AID 488837
#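 Eya2 (0.2 uM) preincubated 10 min at ambient with compound, then OMFP substrate added at 50 uM; 10 min reaction in 50 mM HEPES pH 7.5, 50 mM NaCl, 5 uM MgCl2, 0.05% BSA, 1 mM DTT. Fluorescence read at Ex 485/Em 525 nm.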
# ALOX12 inh = ALOX12 (human) lipoxygenase inhibition; Potency, µM (highest dose often 108 µM), usual class: inhibitors; purified 12hLO, xylenol orange hydroperoxide absorbance; P18054; 580,000 tested, 1.1% active
# Target sequence (P18054 whole entry, looked up): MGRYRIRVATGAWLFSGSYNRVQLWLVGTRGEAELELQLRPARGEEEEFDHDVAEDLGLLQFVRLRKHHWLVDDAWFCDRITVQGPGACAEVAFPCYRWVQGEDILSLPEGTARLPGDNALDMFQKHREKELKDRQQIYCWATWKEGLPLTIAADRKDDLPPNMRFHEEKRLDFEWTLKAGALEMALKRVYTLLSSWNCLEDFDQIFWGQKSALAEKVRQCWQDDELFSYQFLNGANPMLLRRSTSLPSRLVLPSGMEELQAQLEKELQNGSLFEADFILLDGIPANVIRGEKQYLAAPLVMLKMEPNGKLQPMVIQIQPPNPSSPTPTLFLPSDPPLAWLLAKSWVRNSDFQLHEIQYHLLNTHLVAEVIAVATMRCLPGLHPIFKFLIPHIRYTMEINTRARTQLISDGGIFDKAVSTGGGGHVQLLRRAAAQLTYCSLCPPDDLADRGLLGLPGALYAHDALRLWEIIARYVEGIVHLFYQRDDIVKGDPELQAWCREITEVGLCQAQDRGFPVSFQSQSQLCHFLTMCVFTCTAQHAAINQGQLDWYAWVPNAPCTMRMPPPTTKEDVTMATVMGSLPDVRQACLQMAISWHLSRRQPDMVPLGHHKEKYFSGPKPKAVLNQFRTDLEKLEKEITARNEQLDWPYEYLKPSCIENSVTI
#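 Purified human 12hLO (150 nM final) in 25 mM Hepes, 0.01% Triton X-100, pH 7.0 was preincubated 15 min at room temperature with compound. Then 40 uM arachidonic acid was added, 30 min. Hydroperoxide was read by Fe-XO absorbance ratio 573/405 nm.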
# USP2a inh = inhibitors of human ubiquitin-specific protease USP2a; O75604; 330,000 tested, 0.01% active; USP2 core, Ub-CHOP2 coupled fluorogenic reporter, 485/531; Potency, µM (doses to about 38.3 µM), most hits filed as inhibitors
#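 Cell-free coupled assay: 10nM USP2 core preincubated 30min RT with compound in Tris-HCl pH 8.0/CaCl2/CHAPS buffer, then 25nM Ub-CHOP2 and 25nM reporter substrate; fluorescence (Ex 485/Em 531) read after 60min RT, normalized to NEM inhibition, concentration-response curves fitted.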
# TSG101-PTAP inh = blocks PTAP/TSG101 interaction to inhibit HIV-1 budding; Q99816; Fluorescence polarization, FITC-PTAP peptide / Tsg101 binding; Potency, µM (top dose mostly 115 µM), hits mostly inhibitors; 340,000 tested, under 10 active; AID 493005; active = well fitted inhibition curve with a large enough effect in the main read-out, with a control signal flat, not every such curve was filed as active; inconclusive = small, poorly fitted or top-dose-only effect, or effect the other way, or a change in a side signal; inactive = no such curve, though single readings can be large or run the other way
#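 Fluorescence anisotropy tracks displacement of a FITC-tagged PTAP peptide (50 nM) from the Tsg101 binding domain (10 uM), following a 20 min room-temperature incubation at pH 7.5.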
# Hits are given with their value; - = inactive; ? = inconclusive; . = no result given; ! = not confirmed by another sample; [ ] = another dose, or the depositor's remark. Compounds with a hit are over-represented: about 1.1% of the library has one in this group of screens. Unless noted, calls follow the shape of the dose curve; as a rule, active = well fitted curve in the direction sought with a large enough effect; inconclusive = small, poorly fitted or top-dose-only effect, or another doubt; inactive = no such curve, though single readings can be large; an effect the other way counts as inactive or inconclusive.
SMILES,Eya2 phos inh,ALOX12 inh,USP2a inh,TSG101-PTAP inh
Fc1ccc(N/N=C/c2ccccc2Cl)c(F)c1,.,3.16µM,.,.
Clc1ccc(N2CCN(Cc3ccc(Br)o3)CC2)cc1,-,0.891µM,-,-
O=C(c1ccc(Cl)cc1)N1CCC2(CC1)Cc1ccccc1NC2=O,.,-,.,.
O=C(O)c1ccc(-c2ccc(CNC3CCCC3)o2)cc1,.,-,.,.
O=S(=O)(NCCN1CCOCC1)c1ccc(Cl)c(Cl)c1,-,-,-,-
Nc1sc(-c2ccccc2)cc1C(=O)NCCc1ccc(Cl)cc1,.,40µM,.,.
O=S(=O)(c1ccc2nc(-c3ccco3)c(-c3ccco3)nc2c1)N1CCOCC1,-,14.1µM,-,-
CCc1cccc(CC)c1NC(=O)Cn1nc(C(=O)O)c2ccccc2c1=O,.,-,.,.
O=C(CCCN1C(=O)/C(=C\c2ccco2)SC1=S)Nc1ccc(O)cc1C(=O)O,-,28.2µM,?,-
O=C(N/N=C/C=C/c1ccccc1[N+](=O)[O-])NC1CCCCC1,.,-,.,.
COc1cccc(CN2CCc3c(cc(C(=O)Nc4ccc(C)cc4C)n3C)C2)c1,.,-,.,.
C#CCOCCOCCOCCNc1nc(N2CCN(C(=O)CCCCCCCCCCNC(=O)[C@H](CCCCN)n3cc(C)nn3)CC2)nc(N2CCN(C(=O)CCCCCCCCCCNC(=O)[C@H](CCCN=C(N)N)n3cc(C[C@@H](C)CC)nn3)CC2)n1,22µM,.,11µM,-
Oc1ccc(/C=N/NC(=S)NC2CC3CCC2C3)cc1 (stereo unspecified),-,17.8µM,-,-
Cn1cccc1/C=N/N1CCN(Cc2cccc3ccccc23)CC1,-,18µM,-,-
Cc1ccccc1-c1cn(-c2ccccc2)c(=S)[nH]1,-,?,-,-
Cc1cc(=O)oc2cc(OCC(=O)NCC3(N4CCN(C)CC4)CCCCC3)ccc12,.,-,.,.
O=c1cc(-c2ccccc2)sc2c1ccc1ccccc12,.,-,.,.
O=C1c2ccccc2NC(c2ccc(-c3ccccc3F)o2)N1O (stereo unspecified),-,?,-,-
O=C(O)C(c1c[nH]c2cc(Cl)ccc12)N1CCN(C/C=C/c2ccccc2)CC1 (stereo unspecified),.,44.7µM,.,.
C/C(=C1/SC(=S)N(CCC(=O)O)C1=O)c1ccc(O)cc1,-,39.8µM,-,-
CNC(=O)c1cccc(-c2cnc(Nc3cccc(F)c3)c3c2CCO3)c1,.,-,.,.
CCN(CC)C(N)=S,.,-,.,.
CCC(NC(C)C)C(O)c1ccc(O)c(O)c1 (stereo unspecified),-,10µM!,-,-
COc1cc(OC)cc(C(=O)NC(=S)Nc2ccc(N3CCCC3)cc2)c1,-,44.7µM,-,-
CCCC(=O)OC,.,-,.,.
SMILES,Eya2 phos inh,ALOX12 inh,USP2a inh,TSG101-PTAP inh
Cc1cc(NS(=O)(=O)c2ccc(NC(=O)c3ccc(Cl)cc3Cl)cc2)no1,-,-,-,-
COc1cccc(C#Cc2c(CO)[nH]c3ccccc23)c1,-,50.1µM,-,-
COCCn1c(COc2ccccc2-c2ccccc2)nnc1SCC(=O)c1ccccc1Cl,.,-,.,.
COc1cccc(C2c3cc4c(cc3OC(NNC(N)=O)C2C)OCO4)c1O (stereo unspecified),.,15.8µM,.,-
CCOc1cccc(C(=O)NC(=S)Nc2ccccc2)c1,-,14.1µM,-,-
CN1C[C@@H](F)[C@@H](OCc2nc3ccc(C(F)(F)F)cc3[nH]2)C1,.,-,.,.
Cc1ccc(S(=O)(=O)Nc2ccccc2O)cc1,.,-,.,.
CCN(CC)C(=O)Oc1ccc2c(c1)O/C(=C\c1ccco1)C2=O,-,?,-,-
Oc1c(CN2CCCCC2)cc(Br)c2cccnc12,-,5.62µM,-,-
N#Cc1c(SCc2c(Cl)cccc2Cl)nc(N)[nH]c1=S,-,31.6µM,-,-
Cc1nc2ccc(NC(=O)Cc3cccc(C(F)(F)F)c3)cc2s1,.,39.8µM,.,.
O=C(/C=C/c1ccco1)c1ccccc1,.,15.8µM,.,.
Nc1c(C(=O)Nc2cccc(C(=O)O)c2)sc2nc3c(cc12)CCCC3,-,?,-,-
CCc1ccccc1NC(=O)C1CC1,.,0.794µM,.,.
CN(Cc1ccccc1)C(=O)C1CCN(Cc2cc3ccccc3n2Cc2ccccc2)CC1,.,44.7µM,.,.
Cn1cc(-c2cc(=O)c3ccnc(NCc4ccc5c(c4)OCO5)c3o2)cn1,.,-,.,.
Cc1cccc(Cc2ccc3ncc(-c4cccc(C(N)=O)c4)n3n2)c1,.,-,.,.
Cc1cccc(OCC(=O)N2CCN(C(=O)CCC3CCCC3)CC2)c1,-,-,-,-

# Screens: PubChem, National Center for Advancing Translational Sciences (NCATS)
